Test results from PubChem BioAssay AID1508600 (Functional Genomics Laboratory (NCATS/FGL), 2020).
Among all 53,000 sequences or so, about 3,700 (7%) were called active. The entries come from a sample that favours actives as a whole. Values without a mark were called inactive.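 Rule for the calls: active = gene knockdowns whose robust z-score for IL-1 alpha signal is at least 2 or at most -2, so actives lie on both sides; inactive = the rest.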

Assay: Components of the Cytosolic LPS Sensing Pathway: Gene Identification via Genome-wide siRNA Screen;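 note: robust z of the log signal after scaling to non-targeting control siRNA wells of the plate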
Conditions: RAW264.7 macrophages, IL-1a HTRF, actives lie on both sides, screened at 100 nM (by protocol), cells primed 5 h with Pam3CSK4 first
Method in brief: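 Supernatant IL-1a by HTRF from RAW264.7 cells primed with Pam3CSK4 (5 hours) and transfected with LipidA (24 hour) after 48h siRNA knockdown at 100 nM; cell viability checked with CellTiter-Glo.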
GGCCAAGGACAUUAUAAAUTT against Scly gave a z-score of -0.585. In the case of GCACUACAUUGUGGCUGUCTT against Itpr3, the z-score is reported as -2.57 (active). Work on CCUUUGCCUUCAGUUUUAUTT against Pramel20 yielded a z-score of 0.864. In the case of GCUGAUGCUCCAUUGAAUGTT against Prr27, the z-score is reported as 0.228. GGAACAUUGACCAGAUAGUTT against Ankrd44 showed a z-score of -1.44. For GGGAGAUUGGAAACAAAAATT against Hsd3b4, the z-score was -0.935. CCCAUUGAACAGGAUGUUATT against Coq9 gave a z-score of -0.292. With GCCACUCACCUGUAGUUCUTT against BC049715 the z-score was 0.0758. GGGAAUUGAUGAAAGCUCUTT against Gigyf2 showed a z-score of -0.369. With GCACCUCCUGGGAUUACAUTT against Crp the z-score was 0.412. For GGAUCUUGAAGACCAAAAATT against Kazn, the z-score was -2.14 (active). CCGUGUUAGAGUUUUCGACTT against Top3b gave a z-score of 1.2. In the case of GGAUAACUCACAAGAGUCUTT against Zdhhc16, the z-score is reported as -0.296. For GGACUUUUACCAGUUCUCCTT against Ece2, the z-score was -2.43 (active). Work on GCAUCGCAUUUAAAUAGAATT against 4833408A19Rik yielded a z-score of 0.965. GGACCCAAUAAAACUUCCGTT against Ttc36 gave a z-score of 1.13. Work on GGAGAAAAUACAACUGUGATT against Ctrc yielded a z-score of -1.05. Work on CCCUCAUGUUUAGCGAGCATT against Kcnj3 yielded a z-score of 0.644. For CCACACUUAGUCAUUUUCUTT against Paral1, the z-score was -2.06 (active). Work on CCUAAAUCCUGCUAGGCGUTT against Cbln1 yielded a z-score of -1.03. GCAACCUCUCCUCUCUAGATT against Olfr15 gave a z-score of -1.11. For GGAGCUGCUUGCUCAAAGATT against Tmem65, the z-score was 0.61. With GCCUGGCUAGAAAUGUGGUTT against Fpr3 the z-score was 3.19 (active). Work on GCUUUGGCUCAAAGCACGUTT against Mcm3 yielded a z-score of 1.93. With “CGUAGACUCCAAGCUCAAUTT against Ddx54” the z-score was -1.31. Work on GGAAAAGCAGACAUGUGAUTT against Dedd yielded a z-score of -0.875. Sequence GCAUUCAGAAAGUGUAUAATT against Tspan3 has a z-score of -0.0953. For CCUGGCACUCAUAGUAUACTT against Tm6sf2, the z-score was -2.33 (active). Sequence GCAUGAUGGUGCGCUUAAGTT against Ngdn has a z-score of -0.187. Work on GGUUUGAUGUUAGACAACGTT against Trim34a yielded a z-score of 0.652. For GGAAUGUGUCUUCUCAAGUTT against A530021J07Rik, the z-score was 2.35 (active). CCAAAUCUGGUGUGAUUCATT against Arhgef4 gave a z-score of -0.923. In the case of UUCAAAUAAACUCUCUGCUTT against Krtap31-2, the z-score is reported as 0.802. CCCGACUGAAUGCUCGGAUTT against Rnf220 showed a z-score of 0.386. In the case of GCCAGGUGGAACCAAGUAUTT against Zcchc17, the z-score is reported as -1.67. For CGCAUGAUAACUAGAGAAUTT against Slitrk3, the z-score was -0.269. Work on GGAAAACAAGAGGUGAUCUTT against Bfar yielded a z-score of -1.62. Sequence GCAGUUGACCACAGAAAAUTT against BC061237 has a z-score of -1.35. Sequence GCGGACUACUAUGCUAAAGTT against Tgfb1 has a z-score of 1.08. Sequence GGAAACCGAAUUCCAAGGGTT against Ddx25 has a z-score of 1.78. With CCAGCUUCCUCGUAAGUGATT against Hsf4 the z-score was -1.71. In the case of GGAUUUCAAAGUGCUUUGCTT against Kifap3, the z-score is reported as 3.44 (active). With GGAAGUUGAAAUGCUGUCGTT against Clcnka the z-score was -2.24 (active). GGCUGUAUGCUCAGACUGATT against Olfr147 showed a z-score of -1.25. For GCCGUUUACCUUAGUCUGUTT against Cyb5rl, the z-score was 0.00283. In the case of CCAGACAGAAGGGUUAGCUTT against Mrps36, the z-score is reported as -2.03 (active). In the case of GGAAAGAAUUGAAUACUCGTT against Gpr89, the z-score is reported as -0.279. With CCGUUUUGUCUGAAUUCCCTT against 4930515G01Rik the z-score was -2.14 (active). GGUAUUCAGUAUUUUGACUTT against Olfr196 gave a z-score of 1.56. With GGUAUUCUUCCUCCAUGGGTT against Olfr638 the z-score was -3.22 (active). GGCAUGAGUGCAUUUGCUATT against Ifi203 gave a z-score of -0.673. With GCCAAAGUGUGUGUUGAAGTT against Gng11 the z-score was -0.296. In the case of CCAUCUGGACUUCAGUUUUTT against Rap1gap2, the z-score is reported as 0.901. With GGAAGCUUUGGGAAACAGUTT against Bmp2 the z-score was -0.226. With GGAAACAAGGAUAUUCUUUTT against Fanca the z-score was 0.859. For “GCCUCCUGAAUGAUGACAUTT against Klk1b24”, the z-score was -0.97. With GGUCUUCUACAACUCGGAATT against Sgpp1 the z-score was -0.146. In the case of GCCCUGAAGCCUAUAAUCATT against Nhlrc1, the z-score is reported as 2.34 (active). In the case of GUGGAAAAUUGAAGGGACGTT against Ndufb3, the z-score is reported as 3.69 (active). With GGCAAAGAAUGCACUUUCUTT against Elapor2 the z-score was -0.536. GCUAAAAGGUAAGUACUUCTT against Lncpint gave a z-score of 0.981. In the case of GGCUUGAAGAUGUCUAUGATT against Aptx, the z-score is reported as -2.19 (active). With GCCAACCUUCAAGGAAUAUTT against Cyp2b10 the z-score was 1.4. CCUAUCAUAACGGUGAUAATT against Ddb1 showed a z-score of -0.423. With GCCUGCCUACGAGAUCAACTT against Mgp the z-score was -0.0804. With GGAGAUCCUCAUUUGUGUGTT against Ftmt the z-score was -1.99. Work on GGCAGCAGUUAAUUUACUUTT against Mmp21 yielded a z-score of -1.71. Sequence GGUUCCAACAAUUGUAAAGTT against Chl1 has a z-score of -0.00378. For CCCAAUUCCUUAACUAUUATT against Cd209a, the z-score was 1.02.
